{"source": "PubChem BioAssay (Tox21)", "note": "Several values for one entry are separate records, joined by “and”; a condition that tells them apart may be missing. Equal entries are not always repeated. Records with an inconclusive call do not appear. Unmarked numbers belong to inactive results. Activity calls are given as the source filed them. Calls come from the whole dose curve; as a rule, active = well fitted curve in the direction sought with a large enough effect in the repeat runs; inconclusive = weak or mixed curves; inactive = no such curve, though single readings can be large; an effect the other way counts as inactive or inconclusive. % is set by controls: 0 for no effect and ±100 for the full control effect; potency is the fitted concentration of half-maximal effect. Note: nearly all actives have a fitted effect of over 50% in size."}
{"test_system": "not listed separately", "assay": "qHTS assay to identify small molecule antagonists of the retinoid-related orphan receptor gamma (ROR-gamma) signaling pathway - cell viability counter screen (AID 1159520)", "conditions": "Tet-on RORgamma CHO cells viability, ATP luminescence, 16 h; series mostly up to 92.4 µM; activity, negative = cytotoxicity: at the top concentration", "in_short": "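Cytotoxicity was read from cellular ATP (CellTiter-Glo luminescence) after 16 hr at 37 C with 1 uM doxycycline induction. The inducer was added 2 hr after compound transfer to Tet-on ROR gamma CHO cells.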"}
{"smiles": "c1ccc2c(c1)[nH]c1cnccc12", "activity, negative = cytotoxicity": "-9.32%"}
{"smiles": "[Cd+2].[Cl-].[Cl-]", "Potency": "27.5 µM (active)"}
{"smiles": "O=C(CCl)C(Cl)Cl", "Potency": "27.6 µM (active)"}
{"smiles": "COC(=O)N(C(=O)N1CO[C@@]2(C(=O)OC)Cc3cc(Cl)ccc3C2=N1)c1ccc(OC(F)(F)F)cc1", "activity, negative = cytotoxicity": "-7.96%"}
{"smiles": "Nc1ccc(Sc2ccc(N)cc2)cc1", "activity, negative = cytotoxicity": "-7.48%"}
{"smiles": "CCC[CH2][Sn]([CH2]CCC)([CH2]CCC)[O]C(=O)c1ccccc1", "Potency": "0.686 µM (active)"}
{"smiles": "C[C@]12CC[C@@H]3c4ccc(OC(=O)N(CCCl)CCCl)cc4CC[C@H]3[C@@H]1CC[C@@H]2O", "activity, negative = cytotoxicity": "-18.1% [at 42.5 µM]"}
{"smiles": "CCCN(CCC)c1c([N+](=O)[O-])cc(S(N)(=O)=O)cc1[N+](=O)[O-]", "Potency": "54.5 µM (active)"}
{"smiles": "O=C(CCl)Nc1ccccc1", "Potency": "27.3 µM (active)"}
{"smiles": "S=C=Nc1cccc2ccccc12", "activity, negative = cytotoxicity": "-19.9%"}
{"smiles": "CCCCCCCCc1ccc(O)cc1", "Potency": "61.5 µM (active)"}
{"smiles": "CN(C)C1CSSSC1", "activity, negative = cytotoxicity": "-8.39%"}
{"smiles": "CC(C)[C@H](C(=O)O[C@H](C#N)c1cccc(Oc2ccccc2)c1)c1ccc(Cl)cc1", "activity, negative = cytotoxicity": "-0.344%"}
{"smiles": "CC(C)[C@H](C(=O)OC(C#N)c1cccc(Oc2ccccc2)c1)c1ccc(OC(F)F)cc1", "note": "(stereo partly drawn)", "activity, negative = cytotoxicity": "-7.8%"}
{"smiles": "CC1CCC(C(C)C)C(OC(=O)c2ccccc2N)C1", "note": "(stereo not drawn)", "Potency": "53.7 µM (active)"}
{"smiles": "O=[N+]([O-])c1c2ccccc2cc2ccccc12", "activity, negative = cytotoxicity": "-16.8%"}
{"smiles": "[Hg+2].[I-].[I-]", "Potency": "2.17 µM (active)"}
{"smiles": "CC[C@H]1C[C@@H]2C[C@H]3c4[nH]c5ccc(OC)cc5c4CCN(C2)[C@@H]13", "activity, negative = cytotoxicity": "-4.55%"}
{"smiles": "COc1cccc2c1C(=O)c1c(O)c3c(c(O)c1C2=O)C[C@@](O)(C(=O)CO)CC3OC1CC(N2CCOC(OC)C2)C(O)C(C)O1", "note": "(stereo partly drawn)", "Potency": "0.133 µM (active)"}
{"smiles": "CC1(C)[C@H](C(=O)O[C@H](C#N)c2cccc(Oc3ccccc3)c2)[C@@H]1/C=C(\\Cl)C(F)(F)F", "activity, negative = cytotoxicity": "-18.1%"}
{"target": "Nuclear receptor ROR-gamma (Homo sapiens) (UniProt P51449)", "assay": "qHTS assay to identify small molecule antagonists of the retinoid-related orphan receptor gamma (ROR-gamma) signaling pathway (AID 1159521;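 for activity change, negative = inhibition: CHO cells with doxycycline inducible ROR-gamma driving an RORE luciferase reporter; top concentration of the series differs between compounds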)", "conditions": "Tet-on RORgamma CHO cells, RORE-luciferase, 16 h; series mostly up to 92.4 µM; activity change, negative = inhibition: at the top concentration", "in_short": "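CHO cells expressing RORγ under a TET-on promoter, luciferase under RORE control. Dox 1 uM final, 16 h; compounds added 2 h prior. Luminescence decrease measured.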", "units": {"activity change, negative = inhibition": "%"}}
{"smiles": "ClC1=C(Cl)C2(Cl)C3C(Cl)C(Cl)CC3C1(Cl)C2(Cl)Cl", "note": "(stereo not drawn)", "Potency": "27.2 µM (active) and 61.1 µM (active)"}
{"smiles": "Clc1ccc(C(c2ccccc2Cl)C(Cl)(Cl)Cl)cc1", "note": "(stereo not drawn)", "Potency": "40.2 µM (active)"}
{"smiles": "Oc1c(Cl)c(Cl)cc(Cl)c1Cl", "Potency": "23.7 µM (active)"}
{"smiles": "CC(=O)C(Cl)(Cl)Cl", "Potency": "9.35 µM (active)"}
{"smiles": "O=C(CCl)C(Cl)Cl", "Potency": "6.17 µM (active)"}
{"smiles": "CCOC(=O)C1(c2ccccc2)CCN(CCC(C#N)(c2ccccc2)c2ccccc2)CC1", "Potency": "18.8 µM (active)"}
{"smiles": "N#C/C=C/C#N", "activity change, negative = inhibition": -29.7}
{"smiles": "O=c1oc2ccccc2c(O)c1Cc1c(O)c2ccccc2oc1=O", "Potency": "7.5 µM (active)"}
{"smiles": "CC(=O)/C=C/c1ccc2c(c1)OCO2", "activity change, negative = inhibition": -11.6}
{"smiles": "O=C(CCl)Nc1ccccc1", "Potency": "21.7 µM (active)"}
{"smiles": "CSCCCN=C=S", "activity change, negative = inhibition": 28.9}
{"smiles": "C=CC(=O)OCC(COC(=O)C=C)(COC(=O)C=C)COC(=O)C=C", "Potency": "3.44 µM (active)"}
{"smiles": "CC(Cc1ccc(C(C)(C)C)cc1)CN1C[C@@H](C)O[C@@H](C)C1", "note": "(stereo partly drawn)", "activity change, negative = inhibition": 5.03}
{"smiles": "CCC(C)c1cc([N+](=O)[O-])cc([N+](=O)[O-])c1OC(=O)C=C(C)C", "note": "(stereo not drawn)", "Potency": "17.2 µM (active)"}
{"smiles": "CC[C@H]1C[C@@H]2C[C@H]3c4[nH]c5ccc(OC)cc5c4CCN(C2)[C@@H]13", "activity change, negative = inhibition": -14.3}
{"smiles": "c1ccc(Nc2ccc3ccccc3c2)cc1", "Potency": "inactive"}
{"smiles": "CC(C)(O)c1cnn2c(-c3ccc(F)c(-c4c(F)cccc4C#N)c3)cnc2n1", "Potency": "61.1 µM (active)"}
{"smiles": "O=[N+]([O-])c1ccc2ccc3cccc4ccc1c2c34", "activity change, negative = inhibition": 10.6}
